# Only a selection was taken, and the strongest signals are over-represented in it overall.
# Experiments:
# Experiment in all cases: glycan array binding signal (z-score within array); higher = stronger binding
# Conditions in all cases: glycan notation: IUPAC condensed, linker removed
# GalNAc(a1-3)GalNAc = biological target: GalNAc(a1-3)GalNAc
# In short: (§1)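 Columns mapping to the same glycan were averaged after glycan names were converted to IUPAC-condensed notation. The data come from 3228 arrays in the Consortium for Functional Glycomics database, limited to those with an available protein sequence. Binding is reported as a within-array Z-score averaged across arrays of one protein sequence and across linkers.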
# [1] = biological target: GalNAc(b1-4)GlcNAc(b1-2)Man(a1-3)[GalNAc(b1-4)GlcNAc(b1-2)Man(a1-6)]Man(b1-4)GlcNAc(b1-4)GlcNAc
# In short: as §1
# [2] = biological target: GalNAc(b1-4)GlcNAc(b1-3)GalNAc(b1-4)GlcNAc
# In short: as §1
# Glc(a1-6)Glc(a1-6)Glc = biological target: Glc(a1-6)Glc(a1-6)Glc
# In short: as §1
# GlcA(b1-3)Gal = biological target: GlcA(b1-3)Gal
# In short: as §1
# [3] = biological target: GlcNAc(b1-2)Man(a1-3)[GlcNAc(b1-4)][GlcNAc(b1-2)Man(a1-6)]Man(b1-4)GlcNAc(b1-4)[Fuc(a1-6)]GlcNAc
# In short: as §1
# [4] = biological target: GlcNAc(b1-3)Gal(b1-4)GlcNAc(b1-2)[GlcNAc(b1-3)Gal(b1-4)GlcNAc(b1-6)]Man(a1-6)[GlcNAc(b1-3)Gal(b1-4)GlcNAc(b1-2)Man(a1-3)]Man(b1-4)GlcNAc(b1-4)GlcNAc
# In short: as §1
# [5] = biological target: GlcNAc(b1-3)Gal(b1-4)GlcNAc(b1-3)Gal(b1-4)GlcNAc(b1-2)Man(a1-3)[GlcNAc(b1-3)Gal(b1-4)GlcNAc(b1-3)Gal(b1-4)GlcNAc(b1-2)Man(a1-6)]Man(b1-4)GlcNAc(b1-4)[Fuc(a1-6)]GlcNAc
# In short: as §1
# [6] = biological target: GlcNAc(b1-3)Gal(b1-4)GlcNAc(b1-3)Gal(b1-4)GlcNAc(b1-2)[GlcNAc(b1-3)Gal(b1-4)GlcNAc(b1-3)Gal(b1-4)GlcNAc(b1-6)]Man(a1-6)[GlcNAc(b1-3)Gal(b1-4)GlcNAc(b1-3)Gal(b1-4)GlcNAc(b1-2)Man(a1-3)]Man(b1-4)GlcNAc(b1-4)[Fuc(a1-6)]GlcNAc
# In short: as §1
# [7] = biological target: GlcNAc(b1-3)Gal(b1-4)GlcNAc(b1-3)GalNAc
# In short: as §1
# [8] = biological target: Kdn(a2-3)Gal(b1-4)[Fuc(a1-3)]GlcNAc
# In short: as §1
# [9] = biological target: Man(a1-2)Man(a1-2)Man(a1-3)Man
# In short: as §1
# [10] = biological target: Neu5Ac(a2-3)Gal(b1-3)GalNAc
# In short: as §1
# [11] = biological target: Neu5Ac(a2-3)Gal(b1-3)GalNAc6S
# In short: as §1
# [12] = biological target: Neu5Ac(a2-3)Gal(b1-3)GlcNAc(b1-6)GalNAc
# In short: as §1
# [13] = biological target: Neu5Ac(a2-3)Gal(b1-3)[Fuc(a1-4)]GlcNAc(b1-3)Gal(b1-3)[Fuc(a1-4)]GlcNAc
# In short: as §1
# [14] = biological target: Neu5Ac(a2-3)Gal(b1-3)[Neu5Ac(a2-6)]GlcNAc(b1-3)[Fuc(a1-3)[Gal(b1-4)]GlcNAc(b1-6)]Gal(b1-4)Glc
# In short: as §1
# [15] = biological target: Neu5Ac(a2-3)Gal(b1-4)GlcNAc(b1-3)Gal(b1-4)GlcNAc(b1-3)[Neu5Ac(a2-3)Gal(b1-4)GlcNAc(b1-3)Gal(b1-4)GlcNAc(b1-6)]GalNAc
# In short: as §1
# [16] = biological target: Neu5Ac(a2-3)Gal(b1-4)GlcNAc(b1-6)[Gal(b1-3)]GalNAc
# In short: as §1
# [17] = biological target: Neu5Ac(a2-3)Gal(b1-4)[Fuc(a1-3)]GlcNAc(b1-3)Gal(b1-4)GlcNAc
# In short: as §1
# [18] = biological target: Neu5Ac(a2-6)Gal(b1-4)GlcNAc(b1-2)Man(a1-3)[Neu5Ac(a2-6)Gal(b1-4)GlcNAc(b1-2)Man(a1-6)]Man(b1-4)GlcNAc(b1-4)[Fuc(a1-6)]GlcNAc
# In short: as §1
# [19] = biological target: Neu5Ac(a2-6)Gal(b1-4)GlcNAc(b1-3)Gal(b1-4)GlcNAc(b1-3)Gal(b1-4)GlcNAc
# In short: as §1
# [20] = biological target: Neu5Ac(a2-6)Gal(b1-4)GlcNAc(b1-3)Gal(b1-4)GlcNAc(b1-3)Gal(b1-4)GlcNAc(b1-2)Man(a1-3)[Neu5Ac(a2-6)Gal(b1-4)GlcNAc(b1-3)Gal(b1-4)GlcNAc(b1-3)Gal(b1-4)GlcNAc(b1-2)Man(a1-6)]GalNAc
# In short: as §1
# [21] = biological target: Neu5Ac(a2-6)Gal(b1-4)GlcNAc(b1-3)GalNAc
# In short: as §1
# [22] = biological target: Neu5Ac(a2-8)Neu5Ac(a2-3)[GalNAc(b1-4)]Gal(b1-4)Glc
# In short: as §1
# [23] = biological target: Neu5Ac(a2-8)Neu5Ac(a2-8)Neu5Ac(a2-3)Gal(b1-4)Glc
# In short: as §1
# [24] = biological target: Neu5Ac(a2-8)Neu5Gc(a2-3)Gal(b1-4)GlcNAc
# In short: as §1
# [25] = biological target: Neu5Gc(a2-3)Gal(b1-3)[Fuc(a1-4)]GlcNAc
# In short: as §1
binder,measurement,setting,value
PX14343F-bfa-562-20-562 (Bacteroides fragilis) (protein) CDDFLDSFPQDTVTNENFWKSKEDADKVLVDIYASLLPKDAIFFDEAMSDNAYLVWDWWGGAQQVANGSYTTSGEIPTNRWNGSYEVIRKCWFLLEGIEKIEDISEQDKNKIIGETYFMLAYNYYVLTSYFGDVPLVTKTLAIPESKQLVRTPKAEVVDYAINKLKEAAVMLEGLSQEKGRVTADACRFLIARMYLYNGDYSNVLETVKLLEGKYQLYREGDTPYEDLFSGVAENSCEVILSVVCDKRVGEIYTSHGGNGIMLLKGITGEDPYRGVTPSGSLVDAYPMADGRLIHEAGSSYDPKKPYEGRDPRFYQSIVYPTGQIKYLDVETGTVKERLYDPEDPTTVPEHQYNYSQPSATGYMWNKYIDYSVYAMNSVWDCTNDIIVFRYADVLLMKAEALLQTKGESAKEEVCNLIDQLRDRCSCGRVHRENYNSKDELMELLKNERRIELANEGLRYMDLIRWKDAEKNTIVTGVGLTGQMYGAYMRKDGVGKDDKTVDVDNTPRRYIETRYFNASKGYLFPIPQKERDLNPNLTQNPNW,glycan array binding signal (z-score),GalNAc(a1-3)GalNAc,0.306
same,glycan array binding signal (z-score),[1],2.1
same,glycan array binding signal (z-score),[2],0.152
same,glycan array binding signal (z-score),Glc(a1-6)Glc(a1-6)Glc,-0.43
same,glycan array binding signal (z-score),GlcA(b1-3)Gal,-0.822
same,glycan array binding signal (z-score),[3],-0.489
same,glycan array binding signal (z-score),[4],1.87
same,glycan array binding signal (z-score),[5],1.72
same,glycan array binding signal (z-score),[6],0.546
same,glycan array binding signal (z-score),[7],0.486
same,glycan array binding signal (z-score),[8],-0.468
same,glycan array binding signal (z-score),[9],-0.59
same,glycan array binding signal (z-score),[10],-0.546
same,glycan array binding signal (z-score),[11],-0.506
same,glycan array binding signal (z-score),[12],1.15
same,glycan array binding signal (z-score),[13],-0.121
same,glycan array binding signal (z-score),[14],-0.957
same,glycan array binding signal (z-score),[15],1.61
same,glycan array binding signal (z-score),[16],-0.723
same,glycan array binding signal (z-score),[17],0.262
same,glycan array binding signal (z-score),[18],1.09
same,glycan array binding signal (z-score),[19],-0.047
same,glycan array binding signal (z-score),[20],2.16
same,glycan array binding signal (z-score),[21],-0.734
same,glycan array binding signal (z-score),[22],1.74
same,glycan array binding signal (z-score),[23],0.121
same,glycan array binding signal (z-score),[24],19.1
same,glycan array binding signal (z-score),[25],-0.055
